According to the supplement of paper PMC11006884:
Targets with a hit are over-represented here; the source holds about 6,500 in all. About 2% of all pairs of compound and target were hits.

Compound: COC(=O)C#Cc1ccccc1 [methyl 3-phenylpropiolate]
Test: log2 ratio of iodoacetamide-alkyne labeling of the cysteine site, DMSO over compound (competition); higher = stronger covalent engagement of the cysteine by the compound, active = 1 or more
Details: 500 µM; treatment time 1 h; system: HEK293T cell lysate
Summary of the method: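 Electrophile (500 µM) or vehicle was added to HEK293T lysate (2 mg/mL) for 1 h at ambient temperature before iodoacetamide alkyne labelling (1 h) and click coupling to sCIP-TMT reagents. After pooling, overnight trypsin digestion at 37 °C, streptavidin enrichment and acid elution, peptides were measured by Orbitrap Eclipse LC-MS/MS with FAIMS and quantified in FragPipe. Each cysteine's log2 competition ratio compares mean control-channel with mean compound-channel reporter intensity, control over compound. Data came from duplicate channels across three replicates, excluding cysteines quantified in only one replicate.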

log2 ratio of iodoacetamide-alkyne labeling, active:
FLAD1 C496 (UniProt Q8NFF5) 1.06
NAT14 C108 (UniProt Q8WUY8) 1.05
DHX38 C27 (UniProt Q92620) 1.36
BEND3 C95 (UniProt Q5T5X7) 1.11
ISCA2 C146 (UniProt Q86U28) 1.59
CPPED1 C54 (UniProt Q9BRF8) 1.01

log2 ratio of iodoacetamide-alkyne labeling, inactive:
CCT7 C310 (UniProt Q99832) 0.193
SMAP2 C196 (UniProt Q8WU79) 0.318
UniProt Q9BSH4_C256 -0.207
NCAPG C751 (UniProt Q9BPX3) 0.416
APIP C97 (UniProt Q96GX9) 0.129
ARID2 C1549 (UniProt Q68CP9) 0.434
LGMN C219 (UniProt Q99538) 0.865
KIAA2013 C185 (UniProt Q8IYS2) 0.14
RANBP9 C610 (UniProt Q96S59) 0.53
RSBN1L C280 (UniProt Q6PCB5) 0.649
OSBPL9 C720 (UniProt Q96SU4) -0.0484
UniProt Q92616_C36 0.339
SPAG5 C1035 (UniProt Q96R06) 0.251
UniProt Q6PJG6_C720 0.324
PHF6 C28 (UniProt Q8IWS0) 0.287
SND1 C96 (UniProt Q7KZF4) 0.115
RDH13 C30 (UniProt Q8NBN7) 0.116
SETD7 C200 (UniProt Q8WTS6) 0.34
UBR4 C1450 (UniProt Q5T4S7) 0.138
SEC14L1 C258 (UniProt Q92503) 0.208
SMARCC1 C164 (UniProt Q92922) 0.146
ZGPAT C377 (UniProt Q8N5A5) 0.342
UniProt Q96HE7_C241 0.0793
UniProt Q8WUQ7_C699 0.0859
TBC1D15 C686 (UniProt Q8TC07) 0.635
DAZAP1 C39 (UniProt Q96EP5) 0.0955
ZNF318 C1559 (UniProt Q5VUA4) 0.605
CAND1 C275 (UniProt Q86VP6) -0.226
PHIP C612 (UniProt Q8WWQ0) -0.25
